Results taken from PubChem BioAssay (NCI).
This is part of a sample that, as a whole, favours compounds with a hit. Of some 83,000 tested, about 20% had one in any assay.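 The test compound was applied at a single concentration to cells in 96-well plates for 48 hours, and percent growth was recorded.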 Unmarked numbers belong to inactive results. The source made the active and inactive calls. Rule for the calls: active = growth percent below 10; inactive = the rest.

Assays:
Test in all cases: NCI-60 one-dose screen, 48 h (100 = growth as untreated, 0 = no growth, -100 = all killed)
[1] = test system: HCT-15 colon; details: 10 µM unless noted
[2] = test system: HT29 colon; details: 10 µM unless noted
[3] = test system: SNB-19 CNS; details: 10 µM unless noted
[4] = test system: U251 CNS; details: 10 µM unless noted
[5] = test system: PC-3 prostate; details: 10 µM unless noted
[6] = test system: SK-MEL-5 melanoma; details: 10 µM unless noted
[7] = test system: LOX IMVI melanoma; details: 10 µM unless noted
[8] = test system: SK-MEL-28 melanoma; details: 10 µM unless noted
[9] = test system: SK-MEL-2 melanoma; details: 10 µM unless noted
[10] = test system: EKVX NSCLC; details: 10 µM unless noted
[11] = test system: SN12C renal; details: 10 µM unless noted
[12] = test system: TK-10 renal; details: 10 µM unless noted
[13] = test system: ACHN renal; details: 10 µM unless noted
[14] = test system: CAKI-1 renal; details: 10 µM
[15] = test system: A498 renal; details: 10 µM unless noted
[16] = test system: CCRF-CEM leukemia; details: 10 µM unless noted
[17] = test system: MOLT-4 leukemia; details: 10 µM unless noted
[18] = test system: UACC-62 melanoma; details: 10 µM unless noted
[19] = test system: UO-31 renal; details: 10 µM unless noted
[20] = test system: SNB-75 CNS; details: 10 µM unless noted

Row | SMILES | growth [1] [%] | growth [2] | growth [3] [%] | growth [4] [%] | growth [5] | growth [6] [%] | growth [7] | growth [8] | growth [9] [%] | growth [10] [%] | growth [11] [%] | growth [12] [%] | growth [13] [%] | growth [14] | growth [15] | growth [16] | growth [17] | growth [18] [%] | growth [19] [%] | growth [20] [%]
1 | COc1ccc2c(c1)C(=O)/C(=C/c1cccc(OCC(=O)c3ccccc3)c1)O2 | 31.8 | -15.7% (active) | 99.1 | 41.5 | -43.4% (active) | 50.2 | -5.01% (active) | -11.1% (active) | 75.1 | 82.1 | 32.9 | 30.7 | 45.1 | -98.1% (active) | 117% | -39.3% (active) | -52.4% (active) |  |  | 
2 | O=S(=O)(O)c1ccc(F)cc1 | 104 | 96.5% | 114 | 109 | 106% | 105 | 98.9% | 111% | 93.6 | 101 | 111 | 90.2 |  |  | 101% | 90.6% | 98.5% | 107 | 86.4 | 
3 | Cc1ccc(NC(=O)CN2CCOCC2)cc1Cl | 102 | 80.6% | 94.8 | 97.7 | 74.7% | 95.6 | 101% | 104% | 95.1 | 93.2 | 93.1 | 95.6 |  |  | 61.3% | 78.9% | 90.2% | 92.7 | 90.4 | 
4 | COc1ccc2c(-c3ccc(F)cc3)c(C#N)c(=NC(C)=O)oc2c1 | 25.8 | 95.6% | 33.7 | 39.5 | 30.6% | 24.7 | 41.9% | 69.7% | 26.5 | 62.8 | 56.9 | 78.1 |  |  | 18.1% | 13.1% | 29.6% | 32.1 | 50.4 | 
5 | CCOc1cccc(Nc2nc(N)nc3[nH]c4ccc(O)cc4c23)c1 | 85.4 | 93.3% | 70.1 | 79.7 | 74.8% | 54.4 | 36.7% | 89.3% | 90.2 | 27.8 | 54.1 | 27.2 | 40.8 |  | 51% | 61.7% | 53.9% | 73.8 | 36.4 | 
6 | O=[N+]([O-])c1ccc(NS(=O)(=O)c2cc(Cl)ccc2Cl)c2ccccc12 | 54.2 | 59.4% | 60.1 | 67.1 | 54.7% | 14 | 56.4% | 35.4% | 18.7 | 50.9 | 45.8 | 75.8 | 78.9 |  |  | 29.1% | 46.8% |  | 43 | 
7 | c1coc(CSc2ncnc3nc[nH]c23)c1 |  | 110% | 86.2 | 102 | 90.1% | 109 | 89.2% | 108% | 105 | 103 | 102 | 125 | 106 |  |  |  |  | 98.3 | 86.5 | 95.1
8 | CCc1cccc(C)c1NC(=O)c1sc2nc3c(cc2c1N)CCCCC3 | 27.5 | 8.55% (active) | 26.8 | 24.1 | 35.5% | 14.2 | 45.1% | 67.6% | 38.9 | 45.7 | 41.1 | 66.7 |  |  | 8.2% (active) | 16.6% | 26.7% | 30.2 | 51 | 
9 | COc1ccc2c(c1)/C(=C/c1c(-c3cc(OC)c(OC)c(OC)c3Br)nc3sccn13)C(=O)N2 | 109 | 103% | 106 | 93.4 | 82.6% | 83.1 | 64.7% | 123% | 87.3 | 84.6 | 120 | 118 | 86.5 |  | 108% | 81% | 73.2% | 69.2 | 83.3 | 
